Test results reported in the supplement of paper PMC13380429.

Each compound was assayed on Vero E6 infected with SARS-CoV-2 (assay: morphology score (similarity to uninfected cells); higher = more like uninfected cells). Settings: 24 h.

Compound	morphology score
O=C(Nc1ccccc1)c1cc([N+](=O)[O-])ccc1Cl (10 µM)	0.103
N#Cc1ccc(Cn2cncc2CN2CCN(c3cccc(Cl)c3)C(=O)C2)cc1 (10 µM)	0.276
Cc1cc(-c2ccccc2)nnc1NCCN1CCOCC1 [minaprine] (10 µM)	0.145
Cc1cccc(-c2[nH]c(C(C)(C)C)nc2-c2ccc3c(c2)OCO3)n1 (10 µM)	-0.132
COc1cc(C(=O)N2CCC(N3CCN(C)CC3)CC2)ccc1Nc1ncc2c(n1)N(C)c1ccccc1C(=O)N2C (0.833333 µM)	0.0522
CC(C)(C)c1ccc(S(=O)(=O)/C=C/C#N)cc1 (0.833333 µM)	0.173
NC(=O)c1cccc2cn(-c3ccc([C@@H]4CCCNC4)cc3)nc12 [niraparib] (0.833333 µM)	0.0643
C#C[C@]1(O)CC[C@H]2[C@@H]3CCC4=CC(=NO)CC[C@@H]4[C@H]3CC[C@@]21CC (mixture of isomers) [norelgestromin] (10 µM)	-0.0918
CCCn1c(=O)c2[nH]c(-c3cnn(Cc4cccc(C(F)(F)F)c4)c3)nc2n(CC)c1=O (10 µM)	0.163
O=C(O)C(=O)CBr [3-bromopyruvate] (10 µM)	-0.102
CCCN1CCO[C@@H]2c3cc(O)ccc3OC[C@H]21 (10 µM)	0.173
C=C1C(=O)O[C@@H]2[C@H]3O[C@]3(C)CC/C=C(\C)CC[C@@H]12 [parthenolide-(alternate-stereo)] (0.833333 µM)	0.111
O=[N+]([O-])c1ccc2nc(COCc3nc4ccc([N+](=O)[O-])cc4[nH]3)[nH]c2c1 (10 µM)	-0.00439
O=c1[nH]c2cc(C(F)(F)F)c(N3CCOCC3)cc2n(CP(=O)(O)O)c1=O (10 µM)	0.119
CCC(COC(=O)c1cc(OC)c(OC)c(OC)c1)(c1ccccc1)N(C)C (stereo not given) [trimebutine] (10 µM)	0.103
CCCCS(=O)(=O)N[C@@H](Cc1ccc(OCCCCC2CCNCC2)cc1)C(=O)O [tirofiban] (10 µM)	0.0487
OCCOCCN1CCN(C(c2ccccc2)c2ccc(Cl)cc2)CC1 (stereo not given) [hydroxyzine] (10 µM)	0.0655
N[C@@]1(C(=O)O)CC[C@H]2[C@H](C(=O)O)[C@H]21 [eglumetad] (10 µM)	-0.0541
CN(C)N(C)C(=O)[C@@]1(Cc2ccccc2)CCCN(C(=O)[C@@H](Cc2c[nH]c3ccccc23)NC(=O)C(C)(C)N)C1 [anamorelin] (10 µM)	0.0474
CCCCCN(CCCOC)C(=O)[C@@H](CCC(=O)O)NC(=O)c1ccc(Cl)c(Cl)c1 [dexloxiglumide] (10 µM)	0.0908

Compound	morphology score
Cc1c(OCC(F)(F)F)ccnc1C[S+]([O-])c1nc2ccccc2[nH]1 (stereo not given) [lansoprazole] (10 µM)	0.115
CC(C)C(=O)c1c(C(C)C)nn2ccccc12 [ibudilast] (10 µM)	0.0924
CN(C(=O)Cc1ccccc1)[C@H](CN1CCCC1)c1ccccc1 (10 µM)	0.0751
CCN(CC)CCCCN1c2ccccc2Oc2ccc(Cl)cc21 (0.833333 µM)	0.331
O=C(O)C(F)(F)C(F)(F)C(F)(F)C(F)(F)C(F)(F)C(F)(F)C(F)(F)F [ammonium-perfluorocaprylate] (10 µM)	-0.0312
CC1(COc2ccc(CC3SC(=O)NC3=O)cc2)CCCCC1 (stereo not given) [ciglitazone] (10 µM)	0.036
COc1cc(C(=O)NCC2(N(C)C)CCCC2)cc(OC)c1OCc1ccccc1 (10 µM)	0.334
COc1cc(NC(C)CCCN)c2ncccc2c1 (stereo not given) [primaquine] (10 µM)	0.491
COc1ncc2cc(C(=O)Nc3cc(C(=O)NCc4cccc(Cl)c4)ccc3Cl)c(=O)[nH]c2n1 (10 µM)	-0.0693
NC(=O)c1ccc([N+](=O)[O-])cc1Cl [aklomide] (10 µM)	-0.229
C[C@]12C/C(=C/O)C(=O)C[C@@H]1CC[C@@H]1[C@@H]2CC[C@@]2(C)[C@H]1CC[C@]2(C)O [Oxymetholone] (10 µM)	-0.162
COc1ccccc1C(=O)Nc1cccc(NC(=O)c2cccc(C)c2)c1 (10 µM)	0.257
CNC(=O)[C@H]1O[C@@H](n2cnc3c(NCc4cccc(I)c4)nc(Cl)nc32)[C@H](O)[C@@H]1O (10 µM)	-0.0292
C[C@]12CCC(=O)C=C1C=C[C@@H]1[C@@H]2CC[C@@]2(C)[C@H]1CC[C@@]2(O)CCC(=O)O [potassium-canrenoate] (10 µM)	-0.166
CC1(C)C(/C=C/C=C/C=C/C=C2\N(CCCCS(=O)(=O)O)c3ccc4ccccc4c3C2(C)C)=[N+](CCCCS(=O)(=O)[O-])c2ccc3ccccc3c21 [indocyanine-green] (10 µM)	0.0305
CC(CNC1CCCCC1)OC(=O)c1ccccc1 (stereo not given) [hexylcaine] (10 µM)	-0.0327
COc1cc2c(Oc3ccc(NC(=O)C4(C(=O)Nc5ccc(F)cc5)CC4)cc3F)ccnc2cc1OCCCN1CCOCC1 [foretinib] (10 µM)	0.152
O=c1c(-c2ccccc2)c1-c1ccccc1 [diphencyprone] (10 µM)	-0.0547
CN1C2CCC1CC(OC(c1ccccc1)c1ccc(Cl)cc1)C2 (stereo not given) (0.833333 µM)	0.251
CCCC[C@H](NC(=O)[C@@H]1[C@@H]2[C@H](CN1C(=O)[C@@H](NC(=O)NC1(CS(=O)(=O)C(C)(C)C)CCCCC1)C(C)(C)C)C2(C)C)C(=O)C(=O)NC1CC1 [narlaprevir] (10 µM)	0.157
